Compounds without any hit were thinned out: in the full panel of roughly 83,000, 20% have a hit.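 Assay: single dose, 48 h. Readout: percent growth (0 = no net growth; negative = cell death). Active: <10.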 A number with no mark means an inactive call. Calls of active or inactive are those of the source.
Assays:
Assay in all cases: NCI-60 one-dose screen, 48 h (100 = growth as untreated, 0 = no growth, -100 = all killed)
SK-MEL-2 melanoma = conditions: 10 µM unless noted
EKVX NSCLC = conditions: 10 µM
SN12C renal = conditions: 10 µM unless noted
UO-31 renal = conditions: 10 µM unless noted
TK-10 renal = conditions: 10 µM unless noted
ACHN renal = conditions: 10 µM unless noted
CCRF-CEM leukemia = conditions: 10 µM
MOLT-4 leukemia = conditions: 10 µM unless noted
SR leukemia = conditions: 10 µM unless noted
RPMI-8226 leukemia = conditions: 10 µM unless noted
OVCAR-8 ovarian = conditions: 10 µM unless noted
OVCAR-5 ovarian = conditions: 10 µM unless noted
OVCAR-4 ovarian = conditions: 10 µM unless noted
SK-OV-3 ovarian = conditions: 10 µM unless noted
IGROV1 ovarian = conditions: 10 µM unless noted
OVCAR-3 ovarian = conditions: 10 µM unless noted
HS 578T breast = conditions: 10 µM unless noted
NCI/ADR-RES ovarian = conditions: 10 µM unless noted
CAKI-1 renal = conditions: 10 µM unless noted
A498 renal = conditions: 10 µM unless noted

SMILES | growth (SK-MEL-2 melanoma) | growth (EKVX NSCLC) | growth (SN12C renal) [%] | growth (UO-31 renal) | growth (TK-10 renal) [%] | growth (ACHN renal) | growth (CCRF-CEM leukemia) | growth (MOLT-4 leukemia) | growth (SR leukemia) | growth (RPMI-8226 leukemia) [%] | growth (OVCAR-8 ovarian) | growth (OVCAR-5 ovarian) [%] | growth (OVCAR-4 ovarian) | growth (SK-OV-3 ovarian) [%] | growth (IGROV1 ovarian) | growth (OVCAR-3 ovarian) | growth (HS 578T breast) | growth (NCI/ADR-RES ovarian) | growth (CAKI-1 renal) | growth (A498 renal)
Nc1ccc(N=Nc2ccccc2)c2cc(S(=O)(=O)O)ccc12 | 91.1% | 105% | 108 | 86.7% | 92.9 | 104% | 99.9% | 106% | 95.8% | 103 | 96.5% | 107 | 107% | 97.8 | 108% | 108% | 104% | 101% | – | –
CCCNC(=O)Oc1ccc(/C(=C(/C)Cc2ccc(OC)cc2)c2ccc(OCCN3CCCC3)cc2)cc1 | 98.8% | 70.1% | 71.3 | 50.3% | 83.4 | 78.6% | 50.7% | 52.8% | -20.2% (active) | 49.5 | 79.5% | 88.4 | 61.5% | 81.3 | 81.9% | 83.6% | 58.3% | 75.9% | – | –
COC1=C(OC)C(=O)c2ccccc2C1=O | 107% | 97.8% | 108 | 78.6% | 115 | 92% | 61.6% | – | – | 97.5 | 93.3% | 101 | 74.9% | 111 | 104% | 87.8% | – | 94.3% | – | –
Cc1c([C@H](C(Cl)Cl)[C@H](O)[C@H]2C[C@H](C)C(=O)O2)ccc2c1C(=O)[C@H]1[C@H]2C[C@@H](Br)[C@@]23O[C@@H](CO[C@H]2O)CC13C (stereo partly specified) | 74% | 27.7% | 25.1 | 56.2% | – | 45.9% | 17.2% | 16.4% | 11.9% | 26.7 | 5.88% (active) | 55.6 | 38.6% | – | 36.5% | -56.5% (active) | -23.2% (active) | 30.8% | -31.4% (active) | -22.6% (active)
N=C(N)N=Nc1ccc(NN=C(N)N)cc1 | 105% | 36.3% | 89 | 53.6% | 103 | 88.2% | 96.3% | 105% | 108% | 95.8 | 94.4% | 78.7 | 100% | 24 | 99.8% | 108% | – | 110% | – | –
CC(=N\N=C(N)N)/C(=N/N=C(N)N)c1ccccc1 | 84.6% | 68.6% | 107 | 82.9% | 91.1 | 106% | 32.2% | 48.9% | 89.3% | 91.7 | 83.1% | 96.1 | 79.2% | 102 | 91.4% | 97.9% | – | 90.2% | – | –
CCOC(=O)C1CCCN1C(=O)C1(NC(C)=O)CCCC1 (stereo unspecified) | 110% | 100% | 118 | 88.5% | 107 | 117% | 97.4% | 116% | 102% | 95.7 | 103% | 96.4 | 105% | 104 | 96.8% | 103% | – | 103% | – | –
CCOC(=O)CSSCC(=O)OCC | 111% | 105% | 103 | 100% | – | 103% | 95.9% | 90.3% | 88.7% | 98.6 | 101% | 108 | – | 102 | 110% | 110% | – | 110% | 97.5% | 118%
CC(=O)/C(=C/c1ccc(-c2ccccc2)cc1)C(=O)c1ccccc1 | 99.1% | 100% | 92.7 | 76.3% | – | 88.3% | 38.6% | 5.31% (active) | 5.97% (active) | 39.9 | 84.5% | 106 | 85.8% | 95.4 | 91% | 89.4% | 102% | 93.1% | 91.3% | 96.5%
N=C(N)N=Nc1ccc(NN=C(N)N)c2ccccc12 | 104% | 116% | 73.2 | 69.6% | 108 | 105% | 101% | 97.1% | 109% | 110 | 96.2% | 108 | 106% | 88.1 | 107% | 127% | – | 110% | – | –
O=C1CSC(c2ccccc2Cl)N1c1nnc(-c2ccncc2)o1 (stereo unspecified) | 101% | 93.2% | 98.3 | 90.8% | – | 94.3% | 102% | 94.3% | 96% | 86 | 103% | 94.1 | 97.8% | – | 89% | 108% | 109% | 92.3% | 107% | 72.4%
C#CCCCCCCC[C@@H]1OC(=O)[C@H]([C@@H](C)CC)NC(=O)[C@H]([C@@H](C)CC)NC(=O)CC(=O)[C@@H]1C | 106% | 97.8% | 98.5 | 67.3% | – | 94% | 89.8% | 80.3% | 82.2% | 89.4 | 101% | 90.6 | 97.6% | 103 | 89.5% | 101% | 90.1% | 94.9% | 71.4% | 92.7%
CC([C@H]1CC=C2C3CCC4=C[C@@H](N(C)C)CC[C@]4(C)C3CC[C@@]21C)N(C)C (stereo partly specified) | 90.8% | -38.8% (active) | 21.5 | – | 95.5 | 48.1% | 43.4% | 73.5% | 71.5% | – | 85.3% | 86.3 | 8.25% (active) | 80.3 | 50.8% | 42% | 61% | 68.8% | -48.8% (active) | 96.4%
CCOC(=O)c1sc(NS(=O)(=O)c2ccccc2)nc1C | 2.52% (active) | – | 100 | 87% | 163 | 123% | 103% | 75.6% | 102% | 120 | 114% | 107 | 111% | 106 | 6.87% (active) | 133% | 111% | 114% | 124% | 114%
Clc1ccc(N/N=C/c2ccccn2)nc1 | 37.4% | – | 14.4 | -12% (active) | 26.7 | 5.14% (active) | 11.6% | 5.02% (active) | 6.32% (active) | 26.3 | 18.1% | 30.3 | 6.01% (active) | 27.2 | 11.2% | 22.3% | 60.1% | -1.35% (active) | 8.53% (active) | -3.65% (active)
CCN(CC)CCCC(C)Nc1c(C)cnc2cc(Cl)c(C)cc12 (stereo unspecified) | 117% | – | 94.5 | 66.8% | 90.5 | 94% | 62.2% | 62.7% | 16.5% | 43.6 | 96% | 98.1 | 85.4% | 98.5 | 96.3% | 92.9% | 96.3% | 93.2% | 80.6% | 83.2%
Cc1ccc([C@@H]2C[C@H](O)Cc3ccccc3N2)s1 | 141% | 97.6% | – | 94.5% | 119 | 104% | 105% | 95.7% | 96.4% | 102 | 99.1% | 97.7 | – | 98.6 | 100% | 111% | – | 104% | 94.8% | 91.2%
CCCCCCCCCCCCCCCC[n+]1cccc(C#N)c1 | 97.7% | – | 96.9 | 67.6% | 69.3 | 39.2% | -26% (active) | -13.3% (active) | -8.5% (active) | 45.1 | 51.6% | 79.7 | 56.6% | 100 | 69.2% | 35.5% | 96.6% | 96.3% | 73% | 86.6%
